From PubChem
Only some compounds are listed: those with a hit (about 3.3% of all), similar ones and a draw of the others.
GFP derepression – qHTS Assay for Epigenetic Modulators. mouse C127i GFP locus derepression, cytometry, 30 h. Potency, µM (doses to about 46.1 µM), without a hit: at the top dose GFP derepression (activation). 68,000 compounds, 0.09% hits. AID 597, 2007; note: % of control where 0% means no effect
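Locus derepression in mouse mammary C127i cells whose integrated CMV-GFP reporter is normally silent; GFP expression after 30 h compound treatment was quantified by counting fluorescent cells.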
Bst PK mod – Pyruvate Kinase | Potency, µM | purified pyruvate kinase, luminescence ATP production; ribose 5-phosphate activator present at AC10 | 51,000 compounds, 1.2% hits | AID 361, 2006; in the data active = potency below about 11 µM; inconclusive = mostly about 12 µM to 25 µM;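 the screen sought inhibitors and activators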;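 note: potency is the fitted concentration of half-maximal effect; scaled between full activation by ribose 5 phosphate and full inhibition by luteolin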
GBA activity – Glucocerebrosidase. Lysosomal acid glucosylceramidase (Homo sapiens), P04062. purified enzyme, resorufin glucoside fluorescence (screen aimed at inhibitors), 20 min. Potency, µM. 48,000 compounds, 1.1% hits. AID 360, 2006; in the data active = potency below about 15 µM; inconclusive = mostly about 16 µM to 33 µM;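 note: potency is the fitted concentration of half-maximal effect; the screen sought inhibitors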
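Wild-type enzyme at 0.2 nM final in 50mM citric acid/KH2PO4, 10mM sodium taurocholate, 0.01% tween-20, pH 5.9, with resorufin beta-D-glucopyranoside at 30 uM final. Compounds titrated, 20 min at RT, red fluorescence read; AC50 from titration.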
HBB splicing – qHTS Assay for Modulators of Hemoglobin Beta Chain Splicing; HBB splicing reporter cell assay, activation; EGFP reporter with mutant IVS2-654 intron; response scale: normalised to 500 nM splice-correcting PNA; Potency, µM (highest dose often 46.1 µM), for the others: at the top dose activation, most hits filed as activators; 65,000 compounds, 0.06% hits; AID 925, 2007; note: potency is the fitted concentration of half-maximal effect; 0% is about no effect
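HeLa cells stably expressing EGFP interrupted by mutant beta-globin intron 2 (IVS2-654), 500/well in 2% FCS. Treated with compound for 2 days at 37C. Splicing correction scored as total well GFP intensity (488 nm excitation, 500-520 nm emission); 500 nM antisense PNA served as control.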
UbGFP stabilizer – Ubiquitin-GFP Assay | Potency, µM (titrated, usually from 45.9 µM), without a hit: at the highest dose activation (GFP accumulation), usual class: activators | 67,000 tested, under 10 active | Ubiquitin-GFP reporter cells, proteasome inhibition, GFP fluorescence; response scale: untreated = 0%, 10 µM MG-132 = 100%; active = well fitted activation curve with a large enough effect, not every such curve was filed as active; inconclusive = small, poorly fitted or top-dose-only effect, or another doubt; inactive = no such curve, though single readings can be large or run the other way; note: potency is the fitted concentration of half-maximal effect
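U2OS cells expressing ubiquitin(G76V)-GFP, seeded overnight in 0.5% FBS medium, then treated 4 hr at 37 C across 46 uM to 2.9 nM. GFP-positive cells counted by laser cytometry (488 ex/515 em); %activity scaled between basal and 10 uM MG-132.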
Luciferase inh – qHTS Assay for Inhibitors of Firefly Luciferase | purified firefly luciferase, luminescence, 8 min | Potency, µM (top dose mostly 57.1 µM), inactives show at the top dose activity change, negative = inhibition, usual class: inhibitors | 72,000 compounds, 2.2% hits | AID 411, 2009; note: potency is the fitted concentration of half-maximal effect; % is set by controls: 0 for no effect and ±100 for the full control effect; nearly all actives have a fitted effect of over 40% in size
Target sequence (P08659 whole entry, looked up): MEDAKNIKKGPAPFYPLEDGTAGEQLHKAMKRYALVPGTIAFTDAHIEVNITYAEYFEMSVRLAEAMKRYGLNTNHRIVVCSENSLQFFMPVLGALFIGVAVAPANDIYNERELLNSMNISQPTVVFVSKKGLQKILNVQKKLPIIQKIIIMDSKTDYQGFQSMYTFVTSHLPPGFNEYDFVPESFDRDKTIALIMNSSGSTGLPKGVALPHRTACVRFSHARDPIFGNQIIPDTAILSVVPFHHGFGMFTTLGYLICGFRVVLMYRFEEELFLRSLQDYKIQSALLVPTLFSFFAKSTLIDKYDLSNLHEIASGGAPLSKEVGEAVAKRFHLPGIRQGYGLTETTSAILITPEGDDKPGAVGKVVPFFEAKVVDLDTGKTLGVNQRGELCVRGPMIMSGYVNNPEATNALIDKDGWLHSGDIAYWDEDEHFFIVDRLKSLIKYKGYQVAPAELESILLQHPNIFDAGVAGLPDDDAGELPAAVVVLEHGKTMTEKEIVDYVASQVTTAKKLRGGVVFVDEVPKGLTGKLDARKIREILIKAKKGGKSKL
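Compounds were tested as concentration series (qHTS) against purified P. pyralis luciferase with luciferin and 10 uM ATP in 50 mM imidazole pH 7.2, 50 mM KCl, 7 mM MgCl2, 0.01% Tween 20, 0.05% BSA. Luminescence was read after 8 min at ambient temperature.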
* = called active by the depositor; i = inactive; ? = inconclusive; · = no result shown; ! = not confirmed by another sample; [ ] = remark or other dose. Unless noted, calls come from the whole dose curve; as a rule, active = well fitted curve in the direction sought with a large enough effect; inconclusive = small, poorly fitted or top-dose-only effect, or another doubt; inactive = no such curve, though single readings can be large; an effect the other way counts as inactive or inconclusive.

SMILES	GFP derepression	Bst PK mod	GBA activity	HBB splicing	UbGFP stabilizer	Luciferase inh
CN1CC[C@@]2(c3cccc(O)c3)Cc3nc4ccccc4cc3C[C@H]2C1	3%	·	·	·	-3%	25µM*
Cc1ccc2nc3c(cc2c1)CC1(C(=O)N(C)C(=O)N(C)C1=O)C1CCCCN31 (stereo not given)	-3%	?	>77	3%	7%	6.3µM*
COc1ccc2c(c[n+](C)c3c4cc5c(cc4ccc23)OCO5)c1OC	3%	·	·	-1%	8%	32µM*
CC(=Nc1ccc2c(c1)CCC2)c1c(O)n(C)c(=O)n(C)c1=O	2%	>57	>77	10%[0.369 µM]	-6%	2%
C[C@@H]1O[C@H]1P(=O)(O)O	1%	·	·	3%	0%	3%
CN1CSC(=S)N(C)C1	6.3µM*	·	·	1%	15%	2%
COc1ccc2c(c1OC)CN1CCc3cc4c(cc3[C@H]1C2)OCO4	-1%[20.6 µM]	·	·	0%[20.6 µM]	12%[20.5 µM]	-4%[25.5 µM]
O=C(Oc1ccc2ccccc2c1Cl)N1CCCC1	-2%	·	>77	0%	1%	16µM*
CC(C)(C)n1c(O)c(C=Nc2ccc3c(c2)CCC3)c(=O)[nH]c1=O	8%	>57	11*	-1%[57.5 µM]	1%	1%
CN1CCN(c2ccc3nc(-c4ccc5nc(-c6ccc(O)cc6)[nH]c5c4)[nH]c3c2)CC1	4%[9.22 µM]	·	·	2%[9.22 µM]	-2%[9.17 µM]	4µM*
CCCC(=O)Nc1ccc(N2CCN(CC)CC2)c(Cl)c1	-2%	>57	1.7*	·	-2%	0%
C[C@@H]1O[C@H](O[C@H]2C[C@@H](O)[C@]3(CO)[C@H]4[C@H](O)C[C@]5(C)[C@@H](C6=CC(=O)OC6)CC[C@@]5(O)[C@H]4CC[C@]3(O)C2)[C@@H](O)[C@H](O)[C@H]1O	0%[9.22 µM]	·	·	·	1%	0%[11.4 µM]
O=c1c2ccccc2[se]n1-c1ccccc1	8%[20.6 µM]	i	·	0%[20.6 µM]	4%[20.5 µM]	16µM*
CC(=O)c1c(C)nc2ccccc2c1N	3%	2.5*	>77	-1%	-2%	3.2µM*
NNc1c(C(N)=O)c2c(N)ncnc2n1[C@@H]1O[C@H](CO)[C@@H](O)[C@@H]1O	4%[9.22 µM]	·	·	0%[9.22 µM]	-7%[9.17 µM]	3%[11.4 µM]
O=C(O)/C=C\c1ccc[c]([Sb](=[O])([OH])[OH])c1	-1%[9.22 µM]	·	·	3%[9.22 µM]	1%[9.17 µM]	2%[11.4 µM]
CCN(CC)CCCN=Cc1c(O)n(Cc2ccc(F)cc2)c(=O)[nH]c1=O	9%	·	>77	-2%	1%	13µM*
CC1=NN=C(c2ccc(N)cc2)c2cc3c(cc2C1)OCO3	0%	·	·	2%	1%	2µM*!
CCN(CC)CCCN=Cc1c(O)n(CCc2ccc(OC)c(OC)c2)c(=O)[nH]c1=O	4%	>57	>77	1%[57.5 µM]	-2%	1%
CC[C@@H]1CN2CC[C@@H]1C[C@H]2[C@@H](O)c1ccnc2ccc(OC)cc12	-2%[9.22 µM]	·	·	·	6%	-3%[11.4 µM]
C=C(C)[C@H]1[C@H]2OC(=O)[C@@H]1[C@]1(O)C[C@H]3O[C@]34C(=O)O[C@H]2[C@]14C	-2%[9.22 µM]	·	·	·	5%	1%[11.4 µM]
CCCCCCn1c(O)c(C=NC2CCCCC2N)c(=O)[nH]c1=O (stereo not given)	7%	2.7*	>77	-1%	-2%	1.3µM*
C[C@H]1CC[C@@H]2[C@@H](C)C(=O)O[C@H]3O[C@@]4(C)CC[C@@H]1[C@]32OO4	0%[9.22 µM]	·	·	·	-3%	1%[11.4 µM]
CCCN1CCc2cccc3c2[C@@H]1Cc1ccc(O)c(O)c1-3	-3%	·	·	1%	-1%	-11%
CN(C)C(=O)Oc1ccc(OC(=O)c2ccccc2)cc1	0%	i	>77	-1%	8%	16µM*
C[C@@]12CC[C@H]3[C@@H](CCC4=CC(=O)CC[C@]43C)[C@H]1CCC2=O	-2%	·	·	-1%	2%	0%
COc1cccc(-n2c(C)nc3ccccc3c2=O)c1	0%[20.6 µM]	>26	·	·	·	1%[25.5 µM]
COc1ccc2c(c1O)-c1cccc3c1[C@H](C2)N(C)CC3	-1%	·	·	4%	-8%	3%
